# Screens as filed in PubChem BioAssay.
# Shown are actives, neighbours in structure and some others; about 2.3% of the full set was active somewhere.
# HSP90 refold inh: blocks HSP90-mediated luciferase refolding in reticulocyte lysate. AID 1789. inhibition, % at 5.6 µM. 0.91% of 290,000 active. Rabbit reticulocyte lysate, luciferase refolding luminescence, 3 h;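 active = inhibition above the screen-wide mean plus 3 SD, computed separately per campaign, cut at about 16% in these data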;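 also: 0% = DMSO wells and 100% = 60 µM geldanamycin wells; inhibitors lower the luminescence because luciferase stays unfolded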
# SENP6 block: SENP6 protease inhibition; inhibition, % at 10 µM; Q9GZR1; 1.8% of 330,000 active; Recombinant SENP6 catalytic domain, aminoluciferin luminescence;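 active = inhibition above about 50% at the single tested dose, limit read from the data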;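 also: plate controls were DMSO wells with enzyme for no effect and DMSO wells lacking enzyme for full effect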
# SENP8 block-1: SENP8 protease inhibition; Q96LD8; 1.2% of 330,000 active; purified SENP8, Z-RLRGG-aminoluciferin cleavage, luminescence; inhibition, % at 10 µM; in the data active = inhibition above about 50%
# Target sequence (Q96LD8 whole entry, looked up): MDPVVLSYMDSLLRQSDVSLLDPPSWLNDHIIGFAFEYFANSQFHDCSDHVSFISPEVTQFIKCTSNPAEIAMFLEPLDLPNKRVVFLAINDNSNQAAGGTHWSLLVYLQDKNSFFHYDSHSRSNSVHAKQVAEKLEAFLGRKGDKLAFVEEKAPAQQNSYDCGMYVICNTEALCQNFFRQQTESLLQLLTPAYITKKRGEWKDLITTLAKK
# SENP7 block: blocks the human protease SENP7; Q9BQF6; recombinant SENP7, Z-RLRGG-aminoluciferin luminescence, 40 min; inhibition, % at 5 µM; 1.5% of 330,000 active;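 active = inhibition above about 50% at the single test dose, limit read from the data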;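 also: plate controls were DMSO with enzyme for no effect and no enzyme buffer wells for full effect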
# LGR2 antag: inhibitors of bursicon-induced Drosophila LGR2 receptor cAMP signaling. HEK293 LGR2, CRE-luciferase, bursicon-stimulated, 4 h. inhibition, % at 9.99 µM. 0.35% of 380,000 active;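 active = drop in luminescence signal, shown as inhibition above about 50% in the replicate tests, limit read from the data, passing the limit was not always enough; inconclusive = probably only some replicates passing the limit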;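 also: agonist challenge used bursicon conditioned medium at about half maximal strength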
# SENP8 block-2: blocks human SENP8 cleavage of Nedd8 substrate; Q96LD8; recombinant SENP8, Nedd8 substrate fluorescence; inhibition, % at 20 µM; 0.64% of 360,000 active; in the data active = inhibition mostly above about 40%, no sharp cut-off; inactive = mostly below about 27%
# HSP90 inh confirm: confirmation of HSP90 inhibitors | shares compounds with HSP90 refold inh | rabbit reticulocyte lysate, luciferase refolding luminescence, 3 h | inhibition, % at 5.9 µM | 64% of 2,300 active; in the data active = inhibition above about 18%;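 also: 0% = vehicle wells and 100% = reference inhibitor wells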
# FLuc counter: firefly luciferase inhibition, HSP90 counter-screen; shares compounds with HSP90 refold inh; purified native firefly luciferase, luminescence; inhibition, % at 5.9 µM; 48% of 2,300 active; AID 1847;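 active = inhibition above the mean inhibition of all tested sample wells plus 3 SD, cut at about 10% in these data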;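 also: 0% = DMSO with luciferase and 100% = wells lacking luciferase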
# Target sequence (P08659 whole entry, looked up): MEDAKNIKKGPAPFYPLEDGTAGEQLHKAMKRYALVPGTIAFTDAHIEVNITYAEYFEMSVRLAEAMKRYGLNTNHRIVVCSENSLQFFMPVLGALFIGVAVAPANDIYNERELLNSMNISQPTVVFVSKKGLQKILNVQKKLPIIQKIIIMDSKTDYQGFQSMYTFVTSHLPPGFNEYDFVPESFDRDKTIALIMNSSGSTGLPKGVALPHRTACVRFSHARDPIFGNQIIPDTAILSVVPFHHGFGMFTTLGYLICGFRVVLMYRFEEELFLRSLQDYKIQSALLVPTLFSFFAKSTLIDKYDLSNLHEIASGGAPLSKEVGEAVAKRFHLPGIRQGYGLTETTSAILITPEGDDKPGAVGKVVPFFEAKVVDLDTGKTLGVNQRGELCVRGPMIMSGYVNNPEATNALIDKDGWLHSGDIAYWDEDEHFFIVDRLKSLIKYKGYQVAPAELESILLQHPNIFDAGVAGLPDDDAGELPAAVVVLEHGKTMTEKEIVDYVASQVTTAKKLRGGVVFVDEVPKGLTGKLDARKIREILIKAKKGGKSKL
# SENP8 confirm: confirmation of human SENP8 protease inhibitors | shares compounds with SENP7 block | Recombinant SENP8, Z-RLRGG-aminoluciferin luminescence, 60 min | inhibition, % at 12.5 µM | 40% of 6,200 active | AID 488912;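 active = mean inhibition across replicates above about 50%, limit read from the data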
# SENP6 confirm: human SENP6 inhibition, confirmed. recombinant SENP6, Z-RLRGG-aminoluciferin luminescence. inhibition, % at 12.5 µM. 58% of 6,200 active. shares compounds with SENP7 block
# SENP7 conf: human SENP7 inhibition, confirmed. inhibition, % at 12.5 µM. 69% of 6,200 active. shares compounds with SENP7 block. recombinant SENP7, Z-RLRGG-aminoluciferin luminescence, 40 min
# Casp3 select: inhibits human caspase-3 in SENP selectivity test | shares compounds with SENP7 block | purified caspase-3, Z-DEVD-aminoluciferin luminescence, 60 min | inhibition, % at 12.5 µM | 60% of 6,200 active;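 active = mean inhibition above about 50%, limit read from the data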;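 also: plate controls were enzyme with DMSO for no effect and wells without caspase-3 for full effect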
# Luc interf: luminescence interference (SENP counter-screen). shares compounds with SENP7 block. Pre-incubated SENP8/Z-RLRGG-aminoluciferin, luciferase luminescence interference. inhibition, % at 12.5 µM. 39% of 6,200 active;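 active = mean inhibition above about 50% when retested at one dose, limit read from the data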;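 also: plate controls were DMSO wells with completed reaction for no effect and substrate without enzyme for full effect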
# Starred values were filed as active, the others as inactive; u = inconclusive; x = no result given.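 The calls were made as follows, unless noted: active = mean inhibition above about 50% in the one-dose retest (limit read from the data); inactive = the rest.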
SMILES,HSP90 refold inh,SENP6 block,SENP8 block-1,SENP7 block,LGR2 antag,SENP8 block-2,HSP90 inh confirm,FLuc counter,SENP8 confirm,SENP6 confirm,SENP7 conf,Casp3 select,Luc interf
Cc1ccc(NC(=O)Nc2ccc(F)c(Cl)c2)cc1,0.7,-0.1,1.0,33.7,-66.9,24.4,x,x,x,x,x,x,x
CCOC(=O)c1c(N)sc(C(=O)Nc2ccc3c(c2)OCO3)c1C,41.1*,97.0*,92.4*,97.6*,x,1.4,69.0*,58.7*,10.3,97.7*,102.6*,95.6*,96.1*
CSc1ccc(NC(=O)Nc2cc(C)ccn2)cc1,14.1,48.9,29.2,77.9*,58.3*,17.5,54.9*,48.7*,13.1,30.4,30.9,34.7,11.0
Cc1ccc(S(=O)(=O)N(C)C[C@H]2Oc3ccc(NC(=O)Cn4cnnn4)cc3C(=O)N([C@@H](C)CO)C[C@@H]2C)cc1,x,x,x,x,8.6,x,x,x,x,x,x,x,x
COc1ccc(N2CCN(C(=O)c3ccc(Cl)c(S(=O)(=O)N4CCCC4)c3)CC2)cc1,-2.7,-4.4,-12.0,0.8,4.0,4.5,x,x,x,x,x,x,x
Cc1ccc2nc(NC(=O)COC(=O)c3ccccn3)sc2c1,6.2,-6.1,-6.4,11.4,-53.0,3.5,x,x,x,x,x,x,x
COc1ccc2c3c(n(C)c2c1)[C@H](CO)N(Cc1ccccc1F)CC31CN(C(=O)C2CC2)C1,x,x,x,x,7.7,x,x,x,x,x,x,x,x
CCCc1ccc(-c2ccc(C(=O)O)cc2)nc1,50.0*,68.7*,59.5*,67.4*,26.8,6.6,56.3*,25.9*,69.7*,66.3*,90.3*,73.1*,69.5*
N#Cc1cc2cc3c(cc2nc1SCC(=O)N1CCCC1)OCCO3,2.2,-17.1,-0.8,0.0,x,-144.5,x,x,x,x,x,x,x
C[C@@H]1CN([C@@H](C)CO)C(=O)c2cccc(NS(=O)(=O)c3ccc(Cl)cc3)c2O[C@@H]1CN(C)C(=O)Nc1ccc(C(F)(F)F)cc1,x,x,x,x,0.6,x,x,x,x,x,x,x,x
O=C(C[C@@H]1C[C@@H]2c3cc(NC(=O)Nc4ccccc4)ccc3O[C@@H]2[C@H](CO)O1)NCc1cccnc1,x,x,x,x,0.1,x,x,x,x,x,x,x,x
Cc1noc(C)c1S(=O)(=O)Nc1ccc2c(c1)C(=O)N([C@H](C)CO)C[C@@H](C)[C@@H](CN(C)S(C)(=O)=O)OCCCC[C@H](C)O2,x,x,x,x,6.4,x,x,x,x,x,x,x,x
Cc1ccc(C(=O)O/N=C(\N)c2ccccn2)c(Cl)c1,94.0*,95.7*,95.8*,99.3*,103.5*,7.8,96.0*,90.9*,98.1*,99.0*,102.3*,98.1*,97.8*
Cc1ccnc(Nc2nc3ccccc3o2)n1,21.8*,76.7*,66.6*,72.9*,54.2*,11.9,44.9*,22.0*,-26.5,54.4*,88.3*,90.2*,49.7
O=C(O)c1ccc(-c2nnc(-c3ccccc3)o2)cc1,57.9*,99.0*,95.2*,98.4*,-56.3,21.0,58.0*,14.1*,3.0,96.8*,101.4*,96.5*,81.3*
CCCCNC1=CC(=O)C(=O)c2ccccc21,24.3*,93.4*,86.5*,80.5*,11.1,85.2*,18.8*,-2.8,61.4*,86.7*,74.1*,91.1*,5.2
S=C(Nc1cccc(Cl)c1)NC1CCCCC1,-0.6,-18.9,-15.9,-2.8,x,27.1,x,x,x,x,x,x,x
Clc1cccc(-c2nc(-c3ccccn3)no2)c1,57.4*,96.0*,92.4*,97.9*,x,15.0,81.9*,75.7*,97.0*,98.0*,101.8*,97.2*,96.6*
Cc1[nH]c2ccccc2c1/C=C/c1nc2ccccc2c(=O)[nH]1,-1.0,-5.3,-16.0,3.0,-52.2,-406.2,x,x,x,x,x,x,x
Cc1ccc(C(=O)Nc2ccc3ncccc3c2)cc1,50.3*,82.1*,80.3*,89.9*,74.1*,3.3,70.7*,58.0*,83.4*,83.6*,97.1*,87.2*,87.7*
CN1/C(=C\C(=O)c2cccnc2)Sc2ccccc21,2.6,13.5,0.8,8.2,-50.4,-238.6,x,x,x,x,x,x,x
CC(=O)c1sc(Nc2cccc(C)c2)nc1C,-0.6,3.7,4.1,11.9,-55.1,-400.7,x,x,x,x,x,x,x
COc1ccc2c3c([nH]c2c1)[C@H](CO)N(C(=O)c1ccccc1)CC31CN(S(=O)(=O)c2cccs2)C1,x,x,x,x,7.9,x,x,x,x,x,x,x,x
C[C@H]1CN([C@@H](C)CO)C(=O)c2cc(NC(=O)CCC(F)(F)F)ccc2O[C@@H]1CN(C)C(=O)Nc1ccccc1,x,x,x,x,-3.5,x,x,x,x,x,x,x,x
O=C1C(=C2SCCCS2)CC/C1=C\c1ccc(F)cc1,53.8*,95.0*,95.7*,99.0*,x,21.6,92.5*,86.2*,46.9,68.4*,62.7*,83.6*,12.4
SMILES,HSP90 refold inh,SENP6 block,SENP8 block-1,SENP7 block,LGR2 antag,SENP8 block-2,HSP90 inh confirm,FLuc counter,SENP8 confirm,SENP6 confirm,SENP7 conf,Casp3 select,Luc interf
Cc1ccc(C(=O)n2c(N)nc3ccccc32)cc1,59.7*,86.2*,91.4*,97.0*,88.6*,-29.8,88.7*,83.0*,89.8*,94.7*,100.8*,96.2*,65.5*
Cc1nc2ccccc2cc1C(=O)Nc1ccccc1Cl,-0.7,-4.7,-2.9,8.3,1.8,12.7,x,x,x,x,x,x,x
O=C(Oc1ccc2ccccc2c1Br)N1CCCCCC1,21.7*,90.5*,78.5*,82.1*,x,16.0,42.9*,26.2*,86.7*,90.6*,95.9*,72.1*,39.0
CCCc1ccc(C(=O)O/N=C(\N)c2ccccn2)cc1,77.8*,99.7*,97.1*,99.6*,103.0*,19.3,75.2*,89.2*,96.9*,99.6*,102.1*,97.5*,78.0*
COc1ccc2[nH]c(C(=O)Nc3cccc(C)n3)cc2c1,23.2*,91.0*,85.5*,85.6*,-9.4,-482.3,29.8*,19.1*,91.7*,92.1*,100.5*,91.9*,58.5*
O=C(Nc1cccc(C(=O)O)c1)Nc1ccc2c(c1)OCO2,86.0*,96.4*,92.5*,99.8*,97.2*,3.7,96.0*,91.1*,97.0*,97.0*,101.4*,93.3*,96.3*
O=C(CCN1CCCCC1)N[C@H]1CC[C@@H](CCn2cc(-c3ccc(F)cc3)nn2)O[C@@H]1CO,x,x,x,x,-4.4,x,x,x,x,x,x,x,x
CNC[C@H]1Oc2cc(C#CCN(C)C)ccc2S(=O)(=O)N([C@H](C)CO)C[C@@H]1C,x,x,x,x,-6.9,x,x,x,x,x,x,x,x
